Experimental data taken from PubChem BioAssay (NCATS).
Unmarked numbers belong to inactive results. Results filed as inconclusive are left out. Where a call stands in place of a potency, no number is given. Calls of active or inactive are those of the source. Unless noted, calls follow the shape of the dose curve; as a rule, active = well fitted cell-killing curve with a large enough effect; inconclusive = small, poorly fitted or top-dose-only effect; inactive = flat fitted curve, though single readings scatter.

What was measured:
[1] = Cell Viability - LYMP2-025 (AID 976); also: series mostly up to about 92 µM
In short: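 In qHTS format, LYMP2-025 lymphoblastoid cells in complete culture medium received compound for 24 hr; ATP-based CellTiter-Glo signal gave viability, with AC50 derived by Hill equation.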

[2] = Cell Viability - LYMP2-002 (AID 977);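 also: compound exposure lasted 24 h at 37 °C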; also: potency is read from the fitted curve at half-maximal effect
In short: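 Human lymphoblastoid LYMP2-002 cells, 2500 per well, exposed to compounds for 24 h at 37 C in complete medium; viability read as intracellular ATP by CellTiter-Glo luminescence, AC50 from Hill fits.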

[3] = Cell Viability - LYMP2-006 (AID 978); also: nearly all actives have a fitted effect of over 60% in size; also: potency is read from the fitted curve at half-maximal effect
In short: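 Human lymphoblastoid cells, 2500 per well, were preincubated 5 hr at 37 C, then exposed to compounds for 24 hr at 37 C in complete medium. Viability was read as intracellular ATP by CellTiter-Glo luminescence; AC50 from Hill-equation fits of qHTS concentration-response data.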

[4] = Cell Viability - LYMP2-007 (AID 979);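 also: cells exposed to compound for 24 h before reading; nearly all actives have a fitted effect of over 60% in size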; also: potency is read from the fitted curve at half-maximal effect
In short: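 Acute toxicity is scored as a concentration-dependent fall in intracellular ATP in human lymphoblastoid cells treated 24 hr at 37 C, measured by luciferase luminescence; Hill-equation modelling yields AC50.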

[5] = Cell Viability - LYMP2-008 (AID 980); also: nearly all actives have a fitted effect of over 60% in size; also: potency is read from the fitted curve at half-maximal effect
In short: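 Acute cytotoxicity is scored as concentration-dependent loss of cellular ATP in a human lymphoblastoid line after 24 hr treatment at 37 C. ATP is quantified by luciferase luminescence.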

[6] = Cell Viability - LYMP2-010 (AID 981); also: nearly all actives have a fitted effect of over 55% in size; also: potency is read from the fitted curve at half-maximal effect
In short: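 Acute toxicity is scored as a concentration-dependent loss of cellular ATP in human lymphoblastoid cells after 24 hr compound exposure in complete medium. Tetraoctylammonium bromide is the positive control.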

[7] = Cell Viability - LYMP2-012 (AID 982);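 also: cellular ATP by luciferase luminescence where a drop means cytotoxicity; cells exposed to compound for one day before reading; nearly all actives have a fitted effect of over 55% in size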; also: potency is read from the fitted curve at half-maximal effect
[8] = Cell Viability - LYMP2-014 (AID 983); also: nearly all actives have a fitted effect of over 50% in size; also: potency is read from the fitted curve at half-maximal effect
In short: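 Decrease in intracellular ATP after 24 hr treatment at 37 C, measured by luciferase luminescence, indicated cytotoxicity. Concentration-response data were fitted with the standard Hill equation to give AC50.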

[9] = Cell Viability - LYMP2-016 (AID 984); also: nearly all actives have a fitted effect of over 55% in size; also: potency is read from the fitted curve at half-maximal effect
In short: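 Human lymphoblastoid cells (LYMP2-016), 2500/well in complete medium, preincubated 5 hr at 37 C, then compound-treated 24 hr at 37 C. Intracellular ATP read by CellTiter-Glo luminescence after 30 min at room temperature; AC50 from Hill-equation concentration-response fits.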

[10] = Cell Viability - LYMP2-018 (AID 985);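 also: compound exposure lasted 24 hr at 37 °C; nearly all actives have a fitted effect of over 50% in size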; also: potency is read from the fitted curve at half-maximal effect
In short: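 Acute cytotoxicity is scored as a concentration-dependent drop in intracellular ATP after 24 hr exposure of the lymphoblastoid line in complete culture medium, measured by luciferase luminescence. Potency is expressed as AC50 from Hill modelling.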

[11] = Cell Viability - LYMP2-020 (AID 986); also: nearly all actives have a fitted effect of over 55% in size; also: potency is read from the fitted curve at half-maximal effect
In short: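 Acute cytotoxicity in a human lymphoblastoid line is scored as a concentration-dependent fall in cellular ATP after 24 hr at 37 C in complete medium. The positive control is tetraoctylammonium bromide, and potency is given as Hill-fit AC50.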

[12] = Cell Viability - LYMP2-022 (AID 987); also: nearly all actives have a fitted effect of over 55% in size; also: potency is read from the fitted curve at half-maximal effect
In short: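 Acute toxicity in a human lymphoblastoid line is scored as decreased intracellular ATP after 24 hr compound treatment at 37 C. ATP is measured by CellTiter-Glo luminescence; curves are fitted with the Hill equation to give AC50.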

[13] = Cell Viability - LYMP2-024 (AID 988); also: nearly all actives have a fitted effect of over 60% in size; also: potency is read from the fitted curve at half-maximal effect
In short: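 Acute toxicity is measured as concentration-dependent loss of intracellular ATP in a human lymphoblastoid line treated 24 hours at 37 C. Luciferase luminescence quantifies ATP; AC50 values come from standard Hill-equation modelling.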

[14] = Cell Viability - LYMP2-026 (AID 989); also: nearly all actives have a fitted effect of over 50% in size
In short: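 Concentration-dependent loss of intracellular ATP in human lymphoblastoid cells after 24 hr at 37 C, quantified by luciferase luminescence. AC50 derived from standard Hill equation.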

[15] = Cell Viability - LYMP1-002 - Assay at 24 hr (AID 993)
In short: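 qHTS, LYMP1-002 lymphoblastoid, 24 h cpd, 37 C, CellTiter-Glo ATP luminescence; AC50 via Hill eq.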

[16] = Cell Viability - LYMP1-002 - Assay at 40 hr (AID 994); also: nearly all actives have a fitted effect of over 60% in size
In short: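 Viability in the human lymphoblastoid line was measured as intracellular ATP via CellTiter-Glo after 40 hr compound exposure. Tetraoctylammonium bromide served as positive control.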

[17] = qHTS Assay for Identification of Small Molecule Inducers of Hypoxia Response (AID 2120; active = well fitted curve in the direction sought with a large enough effect in the signal ratio, with a control signal flat, not every such curve was filed as active; the % refers to the signal ratio)
In short: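 Induction of beta-lactamase reporter activity was measured in CellSensor HRE-bla ME-180 cells after 17 h compound treatment at 37 degrees C, using CCF4 substrate and the 460nm/530nm emission ratio to derive AC50 values.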

| SMILES | Potency [1] | Potency [2] | Potency [3] | Potency [4] | Potency [5] | Potency [6] | Potency [7] | Potency [8] | Potency [9] | Potency [10] | Potency [11] | Potency [12] | Potency [13] | outcome [14] | Potency [15] | Potency [16] | outcome [17] |
| --- | --- | --- | --- | --- | --- | --- | --- | --- | --- | --- | --- | --- | --- | --- | --- | --- | --- |
| CC(=O)CCc1ccccc1 | inactive | inactive | inactive | inactive | inactive | inactive | inactive | inactive | inactive | inactive | inactive | inactive | inactive | inactive | inactive | inactive | inactive |
| Nc1nc(CC(=O)O)cs1 | inactive | inactive | inactive | inactive | inactive | inactive | inactive | inactive | inactive | inactive | inactive | inactive |  | inactive | inactive | inactive | inactive |
| NC(=S)NNC(N)=S | inactive | inactive | inactive | inactive | inactive | inactive | inactive | inactive | inactive | inactive | inactive | inactive | inactive | inactive |  | inactive | inactive |
| Cc1c(N)cccc1N | inactive | inactive | inactive | inactive | inactive | inactive | inactive | inactive | inactive | inactive | inactive | inactive | inactive | inactive | inactive | inactive | inactive |
| CC1CCCO1 (configuration not stated) | inactive | inactive | inactive | inactive | inactive | inactive | inactive | inactive | inactive | inactive | inactive | inactive | inactive | inactive | inactive | inactive | inactive |
| Nc1ccccc1S(=O)(=O)O | inactive | inactive | inactive | inactive | inactive | inactive | inactive | inactive | inactive | inactive | inactive | inactive | inactive | inactive | inactive | inactive | inactive |
| O=[N+]([O-])c1ccccc1CCO | inactive | inactive | inactive | inactive | inactive | inactive | inactive | inactive | inactive | inactive | inactive | inactive |  | inactive |  | inactive | inactive |
| NC=O | inactive | inactive | inactive | inactive | inactive | inactive | inactive | inactive | inactive | inactive | inactive | inactive | inactive | inactive | inactive | inactive | inactive |
| COc1ccccc1[N+](=O)[O-] | inactive | inactive | inactive | inactive | inactive | inactive | inactive | inactive | inactive | inactive | inactive | inactive | inactive |  | inactive | inactive | inactive |
| CCCCC(CC)CO (configuration not stated) | inactive | inactive | inactive | inactive | inactive | inactive | inactive | inactive | inactive | inactive | inactive | inactive | inactive | inactive | inactive | inactive | inactive |
| Clc1ccccn1 | inactive | inactive | inactive | inactive | inactive | inactive | inactive | inactive | inactive | inactive | inactive | inactive | inactive | inactive |  | inactive | inactive |
| CCC(C)=O | inactive | inactive | inactive | inactive | inactive | inactive | inactive | inactive | inactive | inactive | inactive | inactive |  | inactive | inactive | inactive | inactive |
| Cc1cccc(Br)c1 | inactive | inactive | inactive | inactive | inactive | inactive | inactive | inactive | inactive | inactive | inactive | inactive | inactive | inactive |  | inactive | inactive |
| Cc1cccc2cccnc12 | inactive | inactive | inactive | inactive | inactive | inactive | inactive | inactive | inactive | inactive | inactive | inactive | inactive | inactive |  | inactive | inactive |
| CCCCCNCCCCC | inactive | inactive | inactive | inactive | inactive | inactive | inactive | inactive | inactive | inactive | inactive | inactive | inactive | inactive | inactive | inactive | inactive |
| Cc1ccc(C)o1 | inactive | inactive | inactive | inactive | inactive | inactive | inactive | inactive | inactive | inactive | inactive | inactive | inactive | inactive | inactive | inactive | inactive |
| Clc1ccc(Cl)c(Cl)c1Cl | inactive | inactive | inactive | inactive | inactive | inactive | inactive | inactive | inactive | inactive | inactive | inactive |  | inactive | inactive | inactive | inactive |
| CCCCCCCCN | inactive | inactive | inactive | inactive | inactive | inactive | inactive | inactive | inactive | inactive | inactive | inactive | inactive | inactive | inactive | inactive | inactive |
| COc1cccc(N)c1 | inactive | inactive | inactive | inactive | inactive | inactive | inactive | inactive | inactive | inactive | inactive | inactive | inactive | inactive | inactive | inactive | inactive |
| Nc1ccccc1[N+](=O)[O-] | inactive | inactive | inactive | inactive | inactive | inactive | inactive | inactive | inactive | inactive | inactive | inactive | inactive | inactive |  | inactive | inactive |
| C=CCCCCCCC=C | inactive | inactive | inactive | inactive | inactive | inactive | inactive | inactive | inactive | inactive | inactive | inactive | inactive |  | inactive | inactive | inactive |
| O=C(O)CN(CC(=O)O)CC(=O)O | inactive | inactive | inactive | inactive | inactive | inactive | inactive | inactive | inactive | inactive |  | inactive | inactive | inactive | inactive | inactive | inactive |
| O=[N+]([O-])c1ccc(NCCO)c(OCCO)c1 | inactive | inactive | inactive | inactive | inactive | inactive | inactive | inactive | inactive | inactive |  | inactive | inactive | inactive | inactive | inactive | inactive |
| CCCCC/C=C/C=C/C=O |  | 50.1 µM (active) | 50.1 µM (active) | 39.8 µM (active) | 39.8 µM (active) | 39.8 µM (active) | 50.1 µM (active) | 50.1 µM (active) | 50.1 µM (active) | 79.4 µM (active) | 39.8 µM (active) | 50.1 µM (active) | 50.1 µM (active) |  | inactive | inactive | inactive |
| Nc1cccc(N)c1 |  | inactive | inactive | inactive | inactive | inactive | inactive | inactive | inactive | inactive | inactive | inactive | inactive |  | inactive | inactive | inactive |
